Source: PubChem (several laboratories)
Autofluor counter: compound fluorescence in toxin protease inhibitor counterscreen | 360,000 compounds, 3.1% hits | compound autofluorescence counterscreen, microsphere flow cytometry; active compounds read high | fluorescence intensity (no concentration beside the values); in the data active = fluorescence intensity above about 16000; inconclusive = no clear call, values can overlap the other calls
Anthrax LF prot: Bacillus anthracis LF protease inhibitors, primary screen, biochemical, multiplex microsphere, MLPCN library. multiplex microsphere protease cleavage assay. AID 588501, 2011. 360,000 compounds, 0.12% hits. inhibition, % at 10 µM; also: plate controls were buffer without enzyme for full effect and enzyme alone for no effect
BoNT-A LC inh2: BoNT/A light chain protease inhibitors, primary screen, biochemical, flow cytometry, MLPCN library; inhibition, % at 10 µM; multiplex microsphere protease substrate cleavage; Botulinum neurotoxin type A light chain protease (Clostridium botulinum A str. ATCC 3502); 360,000 compounds, 0.17% hits; also: plate controls were buffer without enzyme for full effect and enzyme alone for no effect
BoNT F protease: BoNT/F light chain protease inhibitors, primary screen, biochemical, flow cytometry, MLPCN library; Multiplex microsphere protease cleavage assay; inhibition, % at 10 µM; 360,000 compounds, 0.22% hits; AID 588497, 2011; in the data active = inhibition above about 35%, passing the limit was not always enough; inconclusive = no clear call, values can overlap the other calls; also: plate controls were buffer without enzyme for full effect and enzyme alone for no effect
PriA SSB inh: inhibitors of Klebsiella pneumoniae PriA binding to SSB C-terminal tail, primary screen, biochemical, AlphaScreen; PriA–SSB C-terminal tail interaction (Klebsiella pneumoniae); AlphaScreen SSBct-PriA binding, biotinylated peptide; inhibition, % at 33 µM; 430,000 compounds, 0.6% hits; AID 1272365, 2023; in the data active = inhibition mostly above about 37%, no sharp cut-off; inactive = mostly below about 20%;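 also: plate controls were negative control peptide for no effect and reference peptide for full effect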
MazEF act: activators of E. coli MazEF toxin-antitoxin RNase, primary screen, biochemical, fluorescence, uHTS; Endoribonuclease toxin MazF (Escherichia coli (strain K12)), P0AE70; FAM/BHQ RNA-DNA oligo cleavage fluorescence, 5 h; activation, % at 20 µM; 350,000 compounds, 0.32% hits; AID 504720, 2011; in the data active = activation above about 50%
Target sequence (P0AE70 whole entry, looked up): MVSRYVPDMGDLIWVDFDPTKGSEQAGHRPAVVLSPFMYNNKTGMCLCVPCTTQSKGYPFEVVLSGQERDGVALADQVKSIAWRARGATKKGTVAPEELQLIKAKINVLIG
* = called active by the depositor; ? = inconclusive; · = no result given; + = active, no number. Shown are actives, neighbours in structure and some others; about 3.3% of the full set was active somewhere. Rule as the data show it, unless noted: active = inhibition above about 30%; inconclusive = no clear call, values can overlap the other calls; inactive = below that.

SMILES | Autofluor counter | Anthrax LF prot | BoNT-A LC inh2 | BoNT F protease | PriA SSB inh | MazEF act
O=C(CCCS(=O)(=O)c1ccccc1)Nc1nc2c(Cl)ccc(Cl)c2s1 | · | · | · | · | -4 | ·
COC(=O)NN=Cc1sc(N2CCCCC2)nc1-c1cccs1 | · | · | · | · | -3 | ·
CCOC(=O)N1CCN(C(=O)CSCc2nc(-c3ccccc3C)oc2C)CC1 | 16597* | -4 | -1 | -3 | -4 | -2
NS(=O)(=O)c1ccc(CNC(=O)NC23CC4CC(CC(C4)C2)C3)cc1 | 17603* | -16 | ? | 11 | -7 | 3
O=C1/C(=C\c2ccc(O)c(O)c2)SC(=S)N1Cc1ccccc1 | 4080 | -10 | 7 | -87 | 17 | -57
Cc1ccc2nc(SCC(=O)c3ccc(Cl)s3)[nH]c2c1 | 19540* | -3 | 0 | -2 | -2 | -13
NC(=O)c1sc2nnc(-c3ccccc3)c(-c3ccccc3)c2c1N | 17320* | -44 | -56 | ? | -2 | -12
CCOc1ccc(S(=O)(=O)N2CCN(c3cccc(C)c3C)CC2)cc1 | · | · | · | · | -11 | ·
Cc1ccc(C(=O)CC(C(=O)O)c2cn(CCC#N)c3ccccc23)cc1 (configuration not stated) | 5323 | -7 | -1 | -3 | -7 | 10
C[C@](O)(CNC(=O)c1cccs1)c1ccc2c(c1)OCO2 | · | · | · | · | -11 | ·
CCOc1ccccc1CNC(=O)C1CCCN(c2nnc(C)c3c(C)n(-c4ccccc4)nc23)C1 (configuration not stated) | 19018* | 2 | -8 | 14 | -17 | 14
O=C(Cc1ccsc1)NCCc1ccoc1 | · | · | · | · | -12 | ·
COc1cc(NC(=O)c2ccc(=O)n(C)n2)cc(OC)c1 | · | · | · | · | -3 | ·
CCCc1cc(C(N)=O)c(NC(=O)c2ccco2)s1 | 16987* | -1 | -2 | -4 | -7 | 17
CCN1CCN(Cc2c(O)ccc3c2O/C(=C\C=C\c2ccccc2)C3=O)CC1 | 2071 | 12 | 35* | 5 | -1 | -100
CC1=C(C(=O)OC2CCCCCC2)C(c2ccc(C)o2)C2=C(CCCC2=O)N1 (configuration not stated) | 9556 | -5 | -1 | -12 | -5 | 2
COc1ccc(Cl)cc1NC(=O)CC1SC(=NN=C2CCCCCC2)NC1=O (configuration not stated) | · | · | · | · | 6 | ·
Cc1ccc(-c2csc(N/N=C/c3ccco3)n2)cc1 | 23231* | -6 | 0 | -6 | · | 11
COc1ccc(S(=O)(=O)CC(=O)N2CCN(c3nc4ccc([N+](=O)[O-])cc4s3)CC2)cc1 | · | · | · | · | 0 | ·
CCc1ccc(-c2nc(NC(=S)NC(=O)c3cccs3)sc2C)cc1 | 23514* | 0 | -1 | -1 | 7 | 1
Cc1ccc(-c2[nH]ncc2C(=O)c2ccccc2C)c(O)c1 | 3804 | 11 | -1 | 36* | -7 | 0
O=C(CN1CCCc2ccccc21)NC(=O)NCc1ccco1 | 17200* | -4 | -1 | -3 | -16 | -7
CCN(CC)CCNC(=O)CCn1c(=S)[nH]c2cc3c(cc2c1=O)OCO3 | 5237 | -2 | 0 | -2 | -2 | 13
COc1cccc(NS(=O)(=O)c2ccc(S(=O)(=O)N3CCCC3)cc2)c1 | 5787 | -3 | 0 | -10 | 32 | -17
COc1ccccc1N1CCN(/N=C/C=C/c2ccccc2[N+](=O)[O-])CC1 | · | · | · | · | + | 4
SMILES | Autofluor counter | Anthrax LF prot | BoNT-A LC inh2 | BoNT F protease | PriA SSB inh | MazEF act
Cc1cc2c(c(Sc3ccccc3)n1)C(=O)OC2 | 24407* | -4 | -2 | -2 | -7 | 7
O=[N+]([O-])c1cc(Cl)ccc1N1CCN(c2cccc(C(F)(F)F)c2)CC1 | 11634 | -7 | -3 | -11 | 12 | -4
O=C(c1ccc(N2CCOCC2)nn1)N1CCN(c2ccccn2)CC1 | · | · | · | · | 12 | ·
CCNC(=O)c1c(C)[nH]c(C(=O)OCC)c1C | 24505* | -2 | -6 | -7 | -9 | -4
O=S(=O)(Nc1cccc(-c2nc3cccnc3s2)c1)c1ccc(Cl)s1 | · | · | · | · | -13 | ·
Cc1c(C(=O)N(Cc2ccc(N(C)C)cc2)C2CCS(=O)(=O)C2)oc2ccccc12 (configuration not stated) | 4424 | -8 | -1 | -6 | 4 | 1
Cc1c(CC(=O)N2C[C@H]3C[C@H](C2)c2cccc(=O)n2C3)c(=O)oc2c(C)c(O)ccc12 | · | · | · | · | 2 | ·
CS(=O)(=O)c1ccc(Nc2nc(CC(=O)NCC3CCCCC3)cs2)cc1 | · | · | · | · | 2 | ·
O=C(NC(=S)N1CCCc2ccccc21)c1ccc(Cl)cc1 | 6680 | 20 | 21 | -12 | 19 | 2
CCN1C(=O)/C(=C2\SC(=S)N(c3c(C)n(C)n(-c4ccccc4)c3=O)C2=O)c2ccccc21 | 20899* | -12 | ? | 8 | 2 | 25
CN(C)/C=N/c1c(C(=O)NCc2ccccc2)nnn1Cc1ccccc1 | 18876* | 2 | 8 | 12 | · | 3
CC(=O)c1c(C(C)=O)c(C)n(Cc2ccc3c(c2)OCO3)c1C | 22217* | -1 | -7 | -12 | -2 | 2
O=C(/C=C/c1ccc2c(c1)OCO2)NCCSc1ncc(-c2ccc(Cl)cc2)[nH]1 | · | · | · | · | 38* | ·
CC(=O)c1cc(F)c(N2CCN(c3ccc([N+](=O)[O-])cc3F)CC2)cc1C | 20270* | -6 | -2 | -4 | -5 | 2
O=S(=O)(NCc1ccc2c(c1)OCO2)c1ccc(F)cc1 | 3274 | -17 | 1 | -20 | -7 | -2
O=C(Nc1nnc(Cc2cccs2)o1)c1cc2ccccc2o1 | · | · | · | · | 4 | ·
O=C(c1ccc(COc2ccccc2[N+](=O)[O-])o1)N1CCCCC1 | 19870* | -1 | 0 | -1 | -3 | -2
Cc1ccc(S(=O)(=O)C2(C(=O)N3CCCCCC3)CC2)cc1 | 16721* | -4 | ? | -4 | 1 | 2
O=C(Cc1csc(NS(=O)(=O)c2ccc(Cl)cc2)n1)Nc1ccc(F)c(F)c1 | · | · | · | · | 0 | ·
CN1CCCC1=Nc1ccccc1 | 3747 | 5 | 0 | -1 | · | 5
COc1ccc(C(=O)c2cn[nH]c2-c2cc(C)ccc2O)cc1 | 2971 | 6 | 1 | -12 | 1 | 2
C=CCc1cc(C)ccc1OCC(O)CN1CCN(c2ccccc2)CC1 (configuration not stated) | 8912 | -4 | -1 | -11 | 11 | -4
